# Laboratory results from PubChem BioAssay (NCATS).
# Inconclusive results are not listed. The source made the active and inactive calls. Unless noted, the call rests on the fitted dose curve; in most records, active means well fitted curve in the direction sought with a large enough effect; inconclusive means small, poorly fitted or top-dose-only effect, or another doubt; inactive means no such curve, though single readings can be large; an effect the other way counts as inactive or inconclusive.
# Columns and labels:
# [1] = target: Lysosomal acid glucosylceramidase (Homo sapiens) (UniProt P04062); test: Glucocerebrosidase-p2 (AID 348; in the data active means potency below about 10 µM; further: potency means the concentration at half of the fitted maximal effect); conditions: purified GBA, blue fluorogenic substrate, 40 min
# Chain of Lysosomal acid glucosylceramidase (Homo sapiens) (P04062 whole entry, looked up): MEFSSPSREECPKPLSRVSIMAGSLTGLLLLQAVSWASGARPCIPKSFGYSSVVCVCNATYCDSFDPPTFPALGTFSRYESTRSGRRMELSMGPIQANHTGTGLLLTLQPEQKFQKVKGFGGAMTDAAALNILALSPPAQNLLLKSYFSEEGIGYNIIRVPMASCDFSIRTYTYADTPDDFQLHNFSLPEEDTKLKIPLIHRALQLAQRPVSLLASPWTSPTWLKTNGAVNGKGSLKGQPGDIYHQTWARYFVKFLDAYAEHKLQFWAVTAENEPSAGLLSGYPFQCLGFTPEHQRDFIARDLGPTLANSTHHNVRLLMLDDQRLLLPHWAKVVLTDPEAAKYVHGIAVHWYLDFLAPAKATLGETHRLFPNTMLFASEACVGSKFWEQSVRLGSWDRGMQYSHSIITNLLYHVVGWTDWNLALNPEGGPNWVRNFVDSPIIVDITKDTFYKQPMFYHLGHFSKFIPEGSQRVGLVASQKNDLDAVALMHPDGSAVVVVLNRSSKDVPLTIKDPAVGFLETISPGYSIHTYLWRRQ
# Procedure, shortened: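 Normal human glucocerebrosidase (0.2 nM) with blue fluorogenic substrate (80 uM final) in citrate/phosphate pH 5.9 with 10mM sodium taurocholate, 0.01% tween-20; 40 min RT, NaOH/glycine stop; fluorescence Ex 365/Em 440; AC50 from a titration from 0.6 nM upwards.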
# [2] = AP1 Signaling Pathway (AID 357; active means well fitted curve in either direction with a large enough effect, not every such curve was filed as active; further: on the % scale 0 is the no-effect control and ±100 the full control effect); conditions: ME-180 AP-1-bla reporter, EGF-induced, beta-lactamase ratio, 5 h; at 7.69 µM (top of the series) unless noted
# Procedure, shortened: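 ME-180 cells with beta-lactamase reporter under AP-1 response element, stimulated with EC50 EGF; compounds tested in titration series, 5 h at 37 °C. CCF4 substrate added 2.5 h at room temperature; 460/530 nm emission ratio gave %activity and AC50.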
# [3] = NFAT Signaling Pathway (AID 444; active means well fitted curve in either direction with a large enough effect, not every such curve was filed as active;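 further: carbachol stimulus at about its EC50 of 1 µM final; on the % scale 0 is the no-effect control and ±100 the full control effect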); conditions: Jurkat NFAT-bla M1, carbachol, beta-lactamase ratio, 5 h; at 7.69 µM (top of the series) unless noted
# Procedure, shortened: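 Jurkat cells carrying an NFAT-driven β-lactamase reporter and co-transfected muscarinic M1 receptor were treated with compound plus carbachol (1 uM final, an EC50 level) for 5 h at 37 °C. CCF4 loading followed for 1 h at RT; 460/530 nm ratio gave %activity.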
# [4] = Stat Signaling Pathway (AID 446; active means well fitted curve in either direction with a large enough effect, not every such curve was filed as active;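 further: ME-180 cervical cancer cells given 40 pM IL-6 alongside compound; SIE-controlled beta-lactamase reporter measured as 460/530 nm FRET emission ratio; on the % scale 0 is the no-effect control and ±100 the full control effect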); conditions: ME-180 (cervical carcinoma) SIE beta-lactamase reporter, IL-6 stimulated, 5 h; at 7.69 µM (top of the series) unless noted
# Procedure, shortened: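 Normalization used AC90 stimulation (300 pM IL-6) and AC90 inhibition (125 nM pan-JAK inhibitor at 40 pM IL-6). The underlying signal is SIE-driven beta-lactamase in ME-180 cells after 5 h IL-6 exposure with compound.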
# [5] = target: Glucocorticoid receptor (Homo sapiens) (UniProt P04150); test: GR-GFP Redistribution (AID 450;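 active means compounds whose dose series gives a full or clear partial fitted curve of increased nuclear translocation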; further: potency means the concentration at half of the fitted maximal effect); conditions: U2OS GR-GFP nuclear translocation, laser cytometry, 2 h
# Chain of Glucocorticoid receptor (Homo sapiens) (P04150 whole entry, looked up, the tested form may be a part): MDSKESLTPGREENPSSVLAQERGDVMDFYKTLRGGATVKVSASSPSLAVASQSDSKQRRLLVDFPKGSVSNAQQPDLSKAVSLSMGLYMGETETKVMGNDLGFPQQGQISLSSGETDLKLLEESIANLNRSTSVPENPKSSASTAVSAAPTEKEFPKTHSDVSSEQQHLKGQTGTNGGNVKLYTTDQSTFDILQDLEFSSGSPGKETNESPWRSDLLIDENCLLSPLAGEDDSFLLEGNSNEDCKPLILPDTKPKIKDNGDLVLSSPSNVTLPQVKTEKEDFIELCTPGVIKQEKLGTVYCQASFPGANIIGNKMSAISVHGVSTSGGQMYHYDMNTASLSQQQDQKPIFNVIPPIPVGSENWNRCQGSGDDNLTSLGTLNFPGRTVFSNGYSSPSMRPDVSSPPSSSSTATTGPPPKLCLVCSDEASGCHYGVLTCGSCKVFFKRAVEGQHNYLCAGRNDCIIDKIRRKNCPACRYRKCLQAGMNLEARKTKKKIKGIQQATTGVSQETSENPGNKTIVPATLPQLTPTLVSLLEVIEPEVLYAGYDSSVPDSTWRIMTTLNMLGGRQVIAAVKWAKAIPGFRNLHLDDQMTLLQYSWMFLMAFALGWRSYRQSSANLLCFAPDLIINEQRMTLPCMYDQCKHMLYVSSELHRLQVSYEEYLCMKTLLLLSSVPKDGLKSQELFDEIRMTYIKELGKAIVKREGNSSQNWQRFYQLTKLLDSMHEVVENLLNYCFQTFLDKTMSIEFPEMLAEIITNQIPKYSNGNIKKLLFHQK
# [6] = target: Glucocorticoid receptor (Homo sapiens) (UniProt P04150); test: GR-EFC Redistribution (AID 451; calls by dose curve; further: potency means the concentration at half of the fitted maximal effect); conditions: CHO-K1 GR-EFC translocation, beta-gal luminescence, 2 h
# Procedure, shortened: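 CHO-K1 cells stably expressing nuclear-localized β-gal enzyme acceptor and GR fused C-terminally to the enzyme donor fragment; ligand-driven nuclear translocation restores β-gal by complementation. Compounds titrated up to 46 uM final, 2 h at 37 °C; luminescence read.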
# [7] = target: Mitogen-activated protein kinase 10 (Mus musculus) (UniProt Q61831); test: JNK3 AlphaScreen Assay (AID 530; active means well fitted curve in either direction with a large enough effect, not every such curve was filed as active;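 further: kinase came from lysate of stimulated human HepG2 cells; signal reports phosphorylation of biotinylated GST-cJun 1-79 at Ser73 with 10 µM ATP; on the % scale 0 is the no-effect control and ±100 the full control effect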); conditions: JNK3 lysate, c-Jun phosphorylation; series mostly up to 57.1 µM
# Procedure, shortened: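 Biotinylated GST-cJun(1-79) served as substrate for JNK3 in HepG2 lysates stimulated with IL-1beta and TNF-alpha. ATP was 10 uM final, pH 7.6. Ser73 phosphorylation was quantified by AlphaScreen (680 nm excitation).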
# [8] = target: 3',5'-cyclic-AMP phosphodiesterase 4B (Homo sapiens) (UniProt Q07343); test: qHTS Assay for Inhibitors of PDE-IV (AID 607; active means well fitted activation curve with a large enough effect in the main read-out, with a control signal flat, not every such curve was filed as active; further: % of control where 0% means no effect); conditions: HEK293 ACTOne CNG channel cells, membrane potential fluorescence; series mostly up to 22.9 µM
# Chain of 3',5'-cyclic-AMP phosphodiesterase 4B (Homo sapiens) (Q07343 whole entry, looked up): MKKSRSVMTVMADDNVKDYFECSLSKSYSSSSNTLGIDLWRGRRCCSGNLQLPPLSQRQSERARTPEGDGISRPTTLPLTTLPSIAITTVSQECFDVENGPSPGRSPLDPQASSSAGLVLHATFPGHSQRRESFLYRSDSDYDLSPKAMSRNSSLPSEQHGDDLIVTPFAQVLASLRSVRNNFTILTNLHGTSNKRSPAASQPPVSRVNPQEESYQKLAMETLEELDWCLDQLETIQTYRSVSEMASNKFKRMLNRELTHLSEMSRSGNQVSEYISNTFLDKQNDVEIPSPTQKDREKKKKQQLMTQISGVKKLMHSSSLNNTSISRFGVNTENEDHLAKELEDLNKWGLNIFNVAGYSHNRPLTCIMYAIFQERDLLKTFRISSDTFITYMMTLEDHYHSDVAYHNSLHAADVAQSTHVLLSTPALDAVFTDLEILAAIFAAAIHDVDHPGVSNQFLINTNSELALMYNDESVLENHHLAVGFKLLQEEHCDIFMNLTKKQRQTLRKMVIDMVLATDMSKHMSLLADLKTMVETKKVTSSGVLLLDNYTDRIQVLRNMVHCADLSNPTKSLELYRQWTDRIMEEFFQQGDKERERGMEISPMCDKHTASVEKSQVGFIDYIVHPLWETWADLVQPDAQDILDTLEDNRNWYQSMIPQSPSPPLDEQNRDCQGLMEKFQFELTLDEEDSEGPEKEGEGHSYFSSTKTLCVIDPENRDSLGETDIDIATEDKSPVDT
# Procedure, shortened: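 HEK293 ACTOne cells with CNG channel (1000/well), endogenous PDE4; membrane potential dye, compounds up to 22.9 uM final. Fluorescence Ex 535/Em 590; RO 20-1724 (100 uM final) as reference.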
# [9] = qHTS Assay for Lipid Storage Modulators (AID 1519; calls by dose curve); conditions: Drosophila S3 cells, BODIPY lipid droplet/cell ratio, laser cytometry, cells loaded with oleic acid; for activity change, negative = inhibition: at 57.5 µM (top of the series)
# Procedure, shortened: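 Cells seeded at 5,000 per well were treated with compounds over a concentration series and loaded with oleic acid (400 uM, as added). Lipid droplet fluorescence (488 nm excitation, 500-530 nm channel) was read by laser-scanning cytometry and normalized to 20 uM Triacsin C.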
# [10] = target: Dual specificity protein kinase CLK4 (Homo sapiens) (UniProt Q9HAZ1); test: qHTS Assay for Inhibitors of CDC-like Kinase 4 (Kinase-Glo Assay) (AID 1770); conditions: recombinant Clk4, Kinase-Glo ATP depletion luminescence; series mostly up to 66.7 µM; further: nearly all actives have a fitted effect of over 65% in size; further: potency means the concentration at half of the fitted maximal effect
# Chain of Dual specificity protein kinase CLK4 (Homo sapiens) (Q9HAZ1 whole entry, looked up): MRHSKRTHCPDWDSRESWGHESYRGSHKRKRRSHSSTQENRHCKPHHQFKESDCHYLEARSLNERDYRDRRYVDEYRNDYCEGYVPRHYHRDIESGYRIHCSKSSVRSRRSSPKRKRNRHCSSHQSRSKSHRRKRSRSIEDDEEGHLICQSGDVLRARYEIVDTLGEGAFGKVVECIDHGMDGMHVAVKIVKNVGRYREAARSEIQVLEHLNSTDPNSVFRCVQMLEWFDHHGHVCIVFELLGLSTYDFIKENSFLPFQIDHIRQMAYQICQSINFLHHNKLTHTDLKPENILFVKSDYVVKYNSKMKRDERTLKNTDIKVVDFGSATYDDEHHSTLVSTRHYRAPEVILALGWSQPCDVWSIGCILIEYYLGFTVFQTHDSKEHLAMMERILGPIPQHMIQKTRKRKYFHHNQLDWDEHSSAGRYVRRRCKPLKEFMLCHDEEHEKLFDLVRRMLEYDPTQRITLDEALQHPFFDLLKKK
# Procedure, shortened: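 Recombinant human Clk4 (25 nM) phosphorylated RS repeat peptide (100 uM) with 1 uM ATP in Tris pH 7.5/MgCl2/EGTA/DTT/Triton buffer for 4.5 h at room temperature. Residual ATP was quantified by Kinase-Glo luciferase luminescence.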
# [11] = target: Dual specificity protein kinase CLK4 (Homo sapiens) (UniProt Q9HAZ1); test: qHTS Assay for Inhibitors of CDC-like Kinase 4 (ADP-Glo Assay) (AID 1771); conditions: recombinant CLK4, ADP-Glo luminescence; series mostly up to 80 µM; further: nearly all actives have a fitted effect of over 70% in size; further: potency means the concentration at half of the fitted maximal effect
# Procedure, shortened: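 In this ADP-Glo format, 1 uM ATP and 100 uM RS peptide served as substrates for 25 nM Clk4 in Mg2+/EGTA/DTT/Triton buffer; reactions ran 1 hr at room temperature before luminescent ADP quantification.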
# [12] = target: Ubiquitin carboxyl-terminal hydrolase 1 (Homo sapiens) (UniProt O94782); test: Inhibitors of USP1/UAF1: Pilot qHTS (AID 504865); conditions: purified USP1/UAF1, Ub-rhodamine cleavage fluorescence; series mostly up to 54.9 µM; further: nearly all actives have a fitted effect of over 35% in size; further: potency means the concentration at half of the fitted maximal effect
# Chain of Ubiquitin carboxyl-terminal hydrolase 1 (Homo sapiens) (O94782 whole entry, looked up): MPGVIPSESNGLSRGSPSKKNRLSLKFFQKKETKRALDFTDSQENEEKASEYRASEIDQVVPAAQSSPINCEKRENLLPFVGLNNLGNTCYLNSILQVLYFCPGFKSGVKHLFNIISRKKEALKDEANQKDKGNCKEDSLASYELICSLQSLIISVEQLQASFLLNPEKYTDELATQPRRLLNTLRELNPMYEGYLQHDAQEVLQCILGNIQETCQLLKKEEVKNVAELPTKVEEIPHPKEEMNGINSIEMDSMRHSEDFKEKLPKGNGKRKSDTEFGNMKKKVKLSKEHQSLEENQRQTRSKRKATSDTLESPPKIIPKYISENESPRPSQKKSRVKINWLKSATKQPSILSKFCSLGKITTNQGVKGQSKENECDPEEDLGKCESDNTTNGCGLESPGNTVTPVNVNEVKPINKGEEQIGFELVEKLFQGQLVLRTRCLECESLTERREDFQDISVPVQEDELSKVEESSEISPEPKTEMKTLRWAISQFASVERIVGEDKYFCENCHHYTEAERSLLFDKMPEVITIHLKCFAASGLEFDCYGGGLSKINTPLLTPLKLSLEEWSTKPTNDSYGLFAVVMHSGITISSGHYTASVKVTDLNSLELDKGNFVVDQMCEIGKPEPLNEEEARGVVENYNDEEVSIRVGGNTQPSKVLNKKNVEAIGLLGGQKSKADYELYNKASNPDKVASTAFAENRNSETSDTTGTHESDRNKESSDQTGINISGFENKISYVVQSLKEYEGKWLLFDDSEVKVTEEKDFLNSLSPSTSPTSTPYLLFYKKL
# Procedure, shortened: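 USP1/UAF1 complex (1nM) preincubated with compound 15 min at room temperature, then Ub-Rho substrate (150nM final) added. Fluorescence read kinetically at 480/540 nm, 6 reads every 60 seconds. Buffer: 50mM HEPES pH 7.8, 0.5mM EDTA, 0.1 mg/ml BSA, 1mM TCEP, 0.01% Tween-20.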
# [13] = Primary qHTS for small molecule stabilizers of the endoplasmic reticulum resident proteome: Secreted ER Calcium Modulated Protein (SERCaMP) assay (AID 1508630); conditions: SH-SY5Y GLuc-SERCaMP (Gaussia luciferase released on ER calcium loss) secretion, thapsigargin, luminescence; series mostly up to 38.4 µM; further: on the % scale 0 is the no-effect control and ±100 the full control effect
# Procedure, shortened: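 The SH-SY5Y reporter protocol was run at 3 concentrations up to 38.3 uM (primary) or 11 concentrations (follow-up): 16 h compound, 100 nM thapsigargin for 4 h, then extracellular luciferase luminescence.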
# [14] = target: Cytochrome P450 1A2 (Homo sapiens) (UniProt P05177); test: p450-cyp1a2 (AID 410; calls by dose curve; further: potency means the concentration at half of the fitted maximal effect); conditions: recombinant CYP1A2, luciferin-ME demethylation, luminescence; series mostly up to 57 µM
# Chain of Cytochrome P450 1A2 (Homo sapiens) (P05177 whole entry, looked up): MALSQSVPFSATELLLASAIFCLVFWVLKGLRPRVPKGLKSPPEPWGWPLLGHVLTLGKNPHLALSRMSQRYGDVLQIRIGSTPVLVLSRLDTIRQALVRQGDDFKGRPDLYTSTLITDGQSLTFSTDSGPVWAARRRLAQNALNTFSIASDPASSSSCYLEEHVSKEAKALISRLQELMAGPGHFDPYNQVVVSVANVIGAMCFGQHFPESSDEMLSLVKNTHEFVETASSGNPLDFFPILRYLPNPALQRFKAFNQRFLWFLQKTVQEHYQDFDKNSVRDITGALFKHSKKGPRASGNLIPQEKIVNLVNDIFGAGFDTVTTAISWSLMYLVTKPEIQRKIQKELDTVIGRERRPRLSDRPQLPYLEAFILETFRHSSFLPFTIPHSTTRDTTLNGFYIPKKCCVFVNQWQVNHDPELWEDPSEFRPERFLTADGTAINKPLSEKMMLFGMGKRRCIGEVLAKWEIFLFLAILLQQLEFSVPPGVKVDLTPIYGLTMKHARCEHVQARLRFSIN
# Procedure, shortened: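 Read-out is luminescence from luciferin produced by CYP1A2 demethylation of Luciferin-ME (100uM, at Km). Detection reagent stopped the 60 min NADPH-dependent reaction; signals were normalized to 57 uM furafylline.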
# [15] = target: Cytochrome P450 3A4 (Homo sapiens) (UniProt P08684); test: qHTS Assay for Activators of Cytochrome P450 3A4 (AID 885); conditions: recombinant CYP3A4, Luciferin-PPXE luminescence, 60 min; series mostly up to 57.1 µM; further: nearly all actives have a fitted effect of over 65% in size
# Chain of Cytochrome P450 3A4 (Homo sapiens) (P08684 whole entry, looked up): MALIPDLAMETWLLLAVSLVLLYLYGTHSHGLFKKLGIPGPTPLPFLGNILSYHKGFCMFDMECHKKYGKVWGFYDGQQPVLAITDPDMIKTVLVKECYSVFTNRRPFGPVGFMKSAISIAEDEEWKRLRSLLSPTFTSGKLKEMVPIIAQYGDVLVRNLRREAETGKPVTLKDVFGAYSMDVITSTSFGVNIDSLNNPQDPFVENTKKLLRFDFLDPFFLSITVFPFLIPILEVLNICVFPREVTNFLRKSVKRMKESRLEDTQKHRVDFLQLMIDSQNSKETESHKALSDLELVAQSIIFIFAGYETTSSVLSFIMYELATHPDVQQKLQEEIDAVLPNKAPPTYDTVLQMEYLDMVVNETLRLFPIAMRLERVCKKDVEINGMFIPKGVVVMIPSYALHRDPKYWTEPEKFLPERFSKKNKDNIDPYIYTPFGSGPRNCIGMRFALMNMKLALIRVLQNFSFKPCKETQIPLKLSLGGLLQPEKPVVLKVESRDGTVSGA
# Procedure, shortened: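 Human CYP3A4 dealkylates Luciferin-PPXE to luciferin, which luciferase detection converts to light. Substrate was at its KM (25uM), buffer 200mM KPO4, reaction 60 min at RT.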
# [16] = target: Cytochrome P450 2C19 (Homo sapiens) (UniProt P33261); test: qHTS Assay for Inhibitors and Substrates of Cytochrome P450 2C19 (AID 899); conditions: recombinant CYP2C19, luciferin-H EGE luminescence; series mostly up to 57.1 µM; further: potency means the concentration at half of the fitted maximal effect; nearly all actives have a fitted effect of over 60% in size
# Chain of Cytochrome P450 2C19 (Homo sapiens) (P33261 whole entry, looked up): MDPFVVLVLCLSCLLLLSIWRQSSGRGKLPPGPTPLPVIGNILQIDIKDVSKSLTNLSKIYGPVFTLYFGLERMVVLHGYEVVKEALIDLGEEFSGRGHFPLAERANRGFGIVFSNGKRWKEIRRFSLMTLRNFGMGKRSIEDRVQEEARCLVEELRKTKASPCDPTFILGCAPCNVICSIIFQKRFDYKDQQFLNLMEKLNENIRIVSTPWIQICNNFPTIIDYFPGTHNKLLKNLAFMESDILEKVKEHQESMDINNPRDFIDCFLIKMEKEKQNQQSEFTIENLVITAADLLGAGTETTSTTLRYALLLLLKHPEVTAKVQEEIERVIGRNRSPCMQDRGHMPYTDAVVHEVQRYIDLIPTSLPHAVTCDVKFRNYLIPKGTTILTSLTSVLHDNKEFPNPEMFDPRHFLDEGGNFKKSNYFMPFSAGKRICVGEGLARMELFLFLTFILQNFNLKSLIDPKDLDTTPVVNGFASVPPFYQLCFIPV
# Procedure, shortened: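 NADPH-dependent conversion of Luciferin-H EGE (10uM, at KM) by 5nM enzyme in 50mM KPO4, 60 min at 37C following 10 min compound preincubation. Stopped with luciferin detection buffer; luminescence read after 20 min.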
# [17] = target: Dual specificity protein kinase CLK4 (Homo sapiens) (UniProt Q9HAZ1); test: qHTS Assay for Inhibitors of CDC-like Kinase 4 (ADP-FP Assay) (AID 1795); conditions: Transcreener ADP fluorescence polarization; series mostly up to 50 µM; further: on the % scale 0 is the no-effect control and ±100 the full control effect; nearly all actives have a fitted effect of over 60% in size
# Procedure, shortened: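 Recombinant human Clk4 (6.25 nM) phosphorylated RS repeat peptide (100 uM) with 1 uM ATP in Tris pH 7.5/MgCl2/EGTA/DTT/Triton buffer for one hour. ADP was quantified by Transcreener competitive fluorescence polarization against an ADP calibration curve.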
# [18] = measured here: cell count channel max response
# [19] = measured here: lipid channel max response
SMILES,Potency [1],"activity change, negative = inhibition [2]","activity change, negative = inhibition [3]","activity, negative = inhibition [4]",Potency [5],Potency [6],outcome [7],Potency [8],"activity change, negative = inhibition [9]","max response [9, 18] [%]","max response [9, 19] [%]",Potency [10],Potency [11],Potency [12],Potency [13],Potency [14],Potency [15],Potency [16],Potency [17]
CC(=O)NCCNc1nc(-c2cccnc2)nc2ccccc12,> 11.4 µM (inactive),5.7% (inactive),0.668% (inactive),1.25% (inactive),> 46 µM (inactive),> 46 µM (inactive),inactive,inactive,5.64% (inactive),21.4,27.2,25.1 µM (active),14.1 µM (active),inactive,inactive,,,,
COc1cccc(Nc2ncc3nc(-c4ccc(Cl)cc4)c(=O)n(C4CC4)c3n2)c1,> 11.4 µM (inactive),,-4.19% (inactive),-10.8% (inactive),> 9.22 µM (inactive),> 46 µM (inactive),inactive,inactive,-3.5% (inactive),-0.959,-5.52,inactive,inactive,inactive,inactive,,,,
Cc1nc2cnc(Nc3ccccc3)nc2n(Cc2ccc(F)cc2)c1=O,> 11.4 µM (inactive),-12.8% (inactive),-23.6% (inactive),2.69% (inactive),> 9.22 µM (inactive),> 46 µM (inactive),inactive,inactive,1.06% (inactive),7.11,6.57,inactive,inactive,inactive,inactive,,,,
COc1ccc(-n2c(=O)cnc3cnc(OC)nc32)cc1,> 11.4 µM (inactive),-6% (inactive),,-11.2% (inactive),> 9.22 µM (inactive),> 46 µM (inactive),inactive,inactive,4.86% (inactive),24.2,29.5,15.8 µM (active),14.1 µM (active),inactive,inactive,,,,
COc1ccc(-n2c(=O)cnc3cnc(N(C)C)nc32)cc1,> 11.4 µM (inactive),-17.5% (inactive),15.7% (inactive),-7.93% (inactive),> 9.22 µM (inactive),,inactive,inactive,5.53% (inactive),17.5,21.2,11.2 µM (active),12.6 µM (active),,inactive,5.01 µM (active),inactive,,
Cc1ccccc1-c1cc(NCc2ccccc2)ncn1,> 11.4 µM (inactive),19.4% (inactive),,,,> 46 µM (inactive),inactive,,4.42% (inactive),24.9,28.2,inactive,,20 µM (active),inactive,3.98 µM (active),,3.16 µM (active),inactive
